AC50 and outcome data for 19 compounds are collected here from PubChem BioAssay (EPA / NIEHS).

Results filed as inconclusive are left out. Calls of active or inactive are those of the source. The calls were made as follows: active = hit-call score of the fitted dose curve at least 0.9, where 1 is the maximum; inconclusive = response in the unintended direction; inactive = score below 0.9. Where a SMILES comes first, the peptide text is derived from it. [ ]: non-standard residue; d: D form. Orn = NCCC[C@H](N)C(=O)O

The nature of assay [1]: TOX21_p53_BLA_p2_viability: Viability Assessment in the Tox21 HCT-116 p53 Agonism Beta-lactamase Assay, Phase 2 (AID 2283591).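 Also: compound exposure lasted 16 h at 37 °C; actives lower the ATP signal meaning cytotoxicity.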 Summed up:
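Cytotoxicity readout: CellTiter-Glo ATP luminescence, 30 min at room temperature, after the beta-lactamase read. Cells were HCT116 exposed 16 h at 37C to compounds pin-transferred at 217-fold dilution from DMSO stocks.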

In assay [2] the target is Cellular tumor antigen p53 (Homo sapiens) (UniProt P04637). The experiment in a line: TOX21_p53_BLA_p2_ratio: Tox21 HCT-116 p53 Agonism Beta-lactamase Assay, Ratio, Phase 2 (AID 2283592). Summed up:
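DMSO-normalized, positive-direction endpoint derived from the 460 nm/530 nm FRET ratio in HCT116 p53 beta-lactamase reporter cells exposed 16 h at 37C and loaded with CCF4-AM for 2 h.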

Assay [3] in a line: TOX21_p53_BLA_p3_viability: Viability Assessment in the Tox21 HCT-116 p53 Agonism Beta-lactamase Assay, Phase 3 (AID 2283593).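 Also: cells exposed to compound for 16 h before reading.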 Summed up: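 Cellular ATP was quantified by CellTiter-Glo luminescence, read after 30 min at room temperature. Beforehand, HCT116 cells (4000/well) received compound 5 h post-seeding, 217-fold diluted from DMSO, then incubated 16 h at 37C.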
For assay [4], the target named is Cellular tumor antigen p53 (Homo sapiens) (UniProt P04637). The experiment in a line: TOX21_p53_BLA_p3_ratio: Tox21 HCT-116 p53 Agonism Beta-lactamase Assay, Ratio, Phase 3 (AID 2283596). Summed up: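 Cells were seeded at 4000/well, rested 5 h at 37C, then dosed with DMSO compound solutions (217-fold dilution) for 16 h. CCF4-AM substrate was loaded for 2 h at room temperature, and the 460/530 nm emission ratio was fitted for gain of signal versus DMSO.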
Sequence of Cellular tumor antigen p53 (Homo sapiens) (P04637 whole entry, looked up): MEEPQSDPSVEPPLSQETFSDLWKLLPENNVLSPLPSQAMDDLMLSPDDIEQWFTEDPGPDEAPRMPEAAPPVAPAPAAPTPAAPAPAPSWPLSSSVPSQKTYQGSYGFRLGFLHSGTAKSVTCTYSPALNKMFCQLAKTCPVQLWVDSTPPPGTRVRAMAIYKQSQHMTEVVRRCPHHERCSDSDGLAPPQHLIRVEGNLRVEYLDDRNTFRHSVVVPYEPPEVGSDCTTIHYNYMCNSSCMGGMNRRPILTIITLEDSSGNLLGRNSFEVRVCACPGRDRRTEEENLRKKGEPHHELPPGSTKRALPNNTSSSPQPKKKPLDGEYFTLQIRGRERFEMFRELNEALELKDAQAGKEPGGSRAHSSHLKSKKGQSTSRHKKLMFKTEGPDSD

Assay [5] can be described thus: TOX21_p53_BLA_p4_viability: Viability Assessment in the Tox21 HCT-116 p53 Agonism Beta-lactamase Assay, Phase 4 (AID 2283597).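 Also: hits lower the luminescence signal meaning cytotoxicity.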 The method in brief:
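In this multiplexed secondary endpoint, HCT116 cells (4000 per well, compound at 5 h, 16 h treatment) received CellTiter-Glo after the beta-lactamase read. Luminescence after 30 min RT reflects ATP, and falling signal marks cytotoxicity.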

Assay [6] has as its target Cellular tumor antigen p53 (Homo sapiens) (UniProt P04637). The experiment in a line: TOX21_p53_BLA_p5_ratio: Tox21 HCT-116 p53 Agonism Beta-lactamase Assay, Ratio, Phase 5 (AID 2283599). Summed up:
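Beta-lactamase reporter ratio (blue 460 nm over green 530 nm, 405 nm excitation) after 2 h CCF4-AM loading, in HCT-116 cells exposed 16 h at 37 C to compounds pinned at 217-fold dilution. Increases relative to DMSO baseline scored.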

The nature of assay [7]: TOX21_p53_BLA_p5_viability: Viability Assessment in the Tox21 HCT-116 p53 Agonism Beta-lactamase Assay, Phase 5 (AID 2283600). Summed up:
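Here cell health was gauged by ATP levels in wells holding 4000 cells, each treated 16 h with DMSO-delivered compounds at 217-fold dilution; reduced luminescence marked toxicity.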

The target of assay [8] is Cellular tumor antigen p53 (Homo sapiens) (UniProt P04637). The experiment in a line: TOX21_p53_BLA_p4_ratio: Tox21 HCT-116 p53 Agonism Beta-lactamase Assay, Ratio, Phase 4 (AID 2283601). Summed up: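 Signal is the blue/green (460nm/530nm) ratio of cleaved versus uncleaved CCF4-AM substrate, read after 2 h substrate loading. Cells were HCT116 carrying the p53-responsive beta-lactamase reporter, dosed 16 h at 37C, 5% CO2; CellTiter-Glo measured in parallel.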

Regarding `COc1cc(C=C2CCCC(=Cc3ccc(O)c(OC)c3)C2=O)ccc1O`, the AC50 (commonly the midpoint of the concentration-response curve, whichever way the signal moves) in assay [1] was 15.2 µM (active); in assay [3], 15.5 µM (active); in assay [5], 27.8 µM (active); in assay [6] it was 11.5 µM (active); in assay [7] it was 17 µM (active). Besides, the outcome in assay [2], in assay [4] and in assay [8] was inactive.

With `CCCCC(CC)CN=C(N)NC(N)=NCCCCCCN=C(N)NC(N)=NCC(CC)CCCC` (configuration not stated), the AC50 in assay [1] is 32 µM (active); in assay [2] it was 24.1 µM (active); in assay [3], 36.8 µM (active); in assay [4] it was 33.9 µM (active); in assay [5], 29.4 µM (active); in assay [6], 37.3 µM (active). The AC50 in assay [7] was 31.6 µM (active); in assay [8], 27.9 µM (active).

As for `CC(C)C[C@@H]1NC(=O)[C@H](CCCN)NC(=O)[C@H](C(C)C)NC(=O)[C@@H]2CCCN2C(=O)[C@@H](Cc2ccccc2)NC(=O)[C@H](CC(C)C)NC(=O)[C@H](CCCN)NC(=O)[C@H](C(C)C)NC(=O)[C@@H]2CCCN2C(=O)[C@@H](Cc2ccccc2)NC1=O` (cyclo(V[Orn]L[dF]PV[Orn]L[dF]P)), the AC50 in assay [1] was 8.09 µM (active); in assay [3], 5.88 µM (active); in assay [5] it was 5.84 µM (active); in assay [7], 4.51 µM (active); in assay [8], 2.35 µM (active). Besides, the result in assay [2], in assay [4] and in assay [6] was inactive.

`NC(=S)N=Nc1ccc(NN=C(N)N)cc1`: the compound was called inactive in assay [1], in assay [2], in assay [3], in assay [4], in assay [5] and in assay [6]. The result in assay [7] and in assay [8] was inactive.

Turning to `O=c1cccccc1O`, the compound was called inactive in assay [1], in assay [2], in assay [3], in assay [4], in assay [5] and in assay [6]. Besides, the compound was classed as inactive in assay [7] and in assay [8].

With `C=CCNC(N)=S`, the result in assay [1], in assay [2], in assay [3], in assay [4], in assay [5] and in assay [6] was inactive. In addition, the compound was classed as inactive in assay [7] and in assay [8].

Regarding `O=C(CCS)OCC(COC(=O)CCS)(COC(=O)CCS)COC(=O)CCS`, the outcome in assay [1], in assay [2], in assay [3], in assay [5], in assay [6] and in assay [7] was inactive. The outcome in assay [8] was inactive. Further, the AC50 in assay [4] was 15.7 µM (active).

For `COc1cc(NS(C)(=O)=O)ccc1Nc1c2ccccc2nc2ccccc12`, the AC50 in assay [1] was 12.8 µM (active); in assay [2] it was 7.65 µM (active); in assay [3], 15.1 µM (active); in assay [4], 8.11 µM (active); in assay [5], 25.6 µM (active); in assay [6], 22.1 µM (active). For the same compound, the values for the AC50 in assay [7] and in assay [8] were 33.6 µM (active) and 1.36 µM (active), respectively.

In the case of `Cc1cc(/C=C/c2ccc3cc(N(C)C)ccc3[n+]2C)c(C)n1-c1ccccc1`, the half-maximal activity concentration (AC50) in assay [1] was 16.7 µM (active); in assay [2], 13.4 µM (active); in assay [4], 16.1 µM (active); in assay [5], 16.6 µM (active); in assay [6] it was 15.8 µM (active); in assay [8], 20.1 µM (active). The compound was classed as inactive in assay [3] and in assay [7].

On to `Cc1cc2c(C(C)C)c(O)c(O)c(C=O)c2c(O)c1-c1c(C)cc2c(C(C)C)c(O)c(O)c(C=O)c2c1O`, for which the AC50 is 10 µM (active) in assay [1]; 30.1 µM (active) in assay [2]; 6.89 µM (active) in assay [3]; 29.9 µM (active) in assay [4]; 10 µM (active) in assay [5]; 35 µM (active) in assay [6]. Further, the AC50 in assay [7] is 10.2 µM (active); in assay [8], 33.2 µM (active).

Regarding `CCCN1C[C@H](CSC)C[C@@H]2c3cccc4[nH]cc(c34)C[C@H]21`, the call in assay [1], in assay [2], in assay [3], in assay [4], in assay [5] and in assay [6] was inactive. The compound was called inactive in assay [7] and in assay [8].

In the case of `C/C=C1\NC(=O)[C@H]2CSSCC/C=C/[C@H](CC(=O)N[C@H](C(C)C)C(=O)N2)OC(=O)C(C(C)C)NC1=O` (some centres not stated), the AC50 in assay [1] is 1.46 µM (active); in assay [2], 0.00463 µM (active); in assay [3], 1.87 µM (active); in assay [4], 4.57 µM (active); in assay [5], 0.735 µM (active); in assay [6] it was 11.4 µM (active). Further, the AC50 in assay [7] was 2.56 µM (active); in assay [8], 7.21 µM (active).

As to `C=CC(=O)OCC1CC2CC1C1CCC(COC(=O)C=C)C21` (configuration not stated), the AC50 in assay [1] was 65.8 µM (active); in assay [2], 55.2 µM (active); in assay [5], 64.1 µM (active); in assay [6], 74.8 µM (active); in assay [8], 53 µM (active). For the same compound, the outcome in assay [3], in assay [4] and in assay [7] was inactive.

For the compound `Cc1cc(O)c(C(C)(C)C)cc1Sc1cc(C(C)(C)C)c(O)cc1C`, the AC50 was 13.2 µM (active) in assay [1]; 37.9 µM (active) in assay [2]; 20 µM (active) in assay [3]; 33.4 µM (active) in assay [4]; 14.3 µM (active) in assay [5]; 40.9 µM (active) in assay [6]. Besides, the AC50 in assay [7] was 18.1 µM (active); in assay [8], 31.5 µM (active).

Consider `CCOC(CN1CCN(CC(C)C(=O)c2ccccc2)CC1)c1ccccc1` (configuration not stated), for which the compound was called inactive in assay [1], in assay [2], in assay [3], in assay [4], in assay [5] and in assay [6]. Also, the result in assay [7] and in assay [8] was inactive.

In the case of `Cc1c(-c2ccccc2)oc2c(C(=O)OCCN3CCCCC3)cccc2c1=O`, the compound was called inactive in assay [1], in assay [2], in assay [3], in assay [4], in assay [5] and in assay [6]. Besides, the compound was called inactive in assay [7] and in assay [8].

With `Nc1ccc(C(=O)Nc2ccccc2N)cc1`, the compound was called inactive in assay [1], in assay [3], in assay [6], in assay [7] and in assay [8]. In addition, the AC50 in assay [2] is 12.6 µM (active); in assay [4] it was 21.1 µM (active); in assay [5] it was 20.9 µM (active).

`N[C@@H](COP(=O)(O)O)C(=O)O`: the compound was classed as inactive in assay [1], in assay [2], in assay [3], in assay [4], in assay [5] and in assay [6]. The compound was called inactive in assay [7] and in assay [8].

`CC1=C2[C@H](/C=C(\C)C(=O)O)CC[C@@H](C)[C@H]2CC1`: the compound was classed as inactive in assay [1], in assay [2], in assay [3], in assay [4], in assay [5] and in assay [6]. The call in assay [7] and in assay [8] was inactive.
